Results published in PubChem BioAssay AID1851 (National Center for Advancing Translational Sciences (NCATS), 2009).
Hit rate of the full screen: of about 16,000 compounds, about 5,100 (32%) were called active. Not shown: some 25% with an inconclusive outcome. The list shows a part of the results. Unmarked numbers belong to inactive results. Calls follow the shape of the dose curve; as a rule, active = well fitted curve in the direction sought with a large enough effect; inconclusive = small, poorly fitted or top-dose-only effect, or effect the other way; inactive = no such curve, though single readings can be large or run the other way.
% is scaled to controls: 0 for no effect and ±100 for the full control effect.

Each molecule was assayed against Cytochrome P450 3A4 (Homo sapiens) (UniProt P08684) (assay: Cytochrome panel assay with activity outcomes). Conditions: recombinant CYP, pro-luciferin dealkylation, luminescence, p450-cyp3a4; series mostly up to 57.1 µM.
Sequence of Cytochrome P450 3A4 (Homo sapiens) (P08684 whole entry, looked up): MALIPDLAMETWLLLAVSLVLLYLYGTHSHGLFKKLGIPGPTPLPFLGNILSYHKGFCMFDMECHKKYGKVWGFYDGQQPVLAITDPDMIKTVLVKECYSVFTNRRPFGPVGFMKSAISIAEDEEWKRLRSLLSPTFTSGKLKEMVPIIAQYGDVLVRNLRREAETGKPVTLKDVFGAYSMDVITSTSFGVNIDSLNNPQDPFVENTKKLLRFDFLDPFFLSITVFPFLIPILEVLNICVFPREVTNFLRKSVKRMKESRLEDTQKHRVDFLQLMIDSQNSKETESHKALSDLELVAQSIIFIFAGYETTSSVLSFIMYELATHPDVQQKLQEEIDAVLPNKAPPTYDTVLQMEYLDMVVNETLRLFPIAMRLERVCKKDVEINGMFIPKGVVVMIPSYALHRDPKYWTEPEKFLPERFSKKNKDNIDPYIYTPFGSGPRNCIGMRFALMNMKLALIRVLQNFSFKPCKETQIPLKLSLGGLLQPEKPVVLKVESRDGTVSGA
In the case of `Cc1ccc(NC(=O)c2sc3ccccc3c2Cl)nc1`, the AC50 is reported as “inactive”. With `Cc1cc(C(C)(C)C)cc(CNC2CCCCC2)c1O` the activity, negative = inhibition was -20.7% [at 11.4 µM]. `COc1ccccc1S(=O)(=O)Nc1ccc(-c2nnc3n2CCCCC3)cc1` was tested, and the AC50 was 14.1 µM (active). In the case of `COC(=O)[C@@]1(Cc2ccccc2)[C@@H]2C(=CC(=O)[C@H]2CC(=O)C(=O)N(C)C)CN1C(=O)c1ccccc1`, the AC50 is reported as 7.94 µM (active). With `Cc1cc(C)n(CC(=O)N/N=C/c2ccco2)n1` the AC50 was “inactive”. With `Cn1c(N)nc2c(nc(OCc3ccccc3)n2[C@@H]2O[C@H](CO)[C@@H](O)[C@@H]2O)c1=O` the activity, negative = inhibition was -4.84% [at 11.4 µM]. With `CC(C)CO[C@H](c1ccc2c(c1)OCO2)[C@H](C)Br` the AC50 was 3.16 µM (active). In the case of `Cc1nn(-c2ccc(F)cc2)c(C)c1NS(=O)(=O)c1ccc2ccccc2c1`, the AC50 is reported as 4.47 µM (active). For `O=S(=O)(c1ccccc1)N1CCC2(CCCN(c3ccccc3)C2)CC1`, the AC50 was 3.98 µM (active). For `C[C@H](O)CO[C@H]1[C@H]2O[C@H]3[C@H](O)[C@@H](O)[C@@H](O[C@H]4[C@H](O)[C@@H](O)[C@@H](O[C@H]5[C@H](O)[C@@H](O)[C@@H](O[C@H]6[C@H](O)[C@@H](OC[C@H](C)O)[C@@H](O[C@H]7[C@H](O)[C@@H](OC[C@H](C)O)[C@@H](O[C@H]8[C@H](O)[C@@H](O)[C@@H](O[C@@H]([C@@H]1O)[C@@H](CO)O2)O[C@@H]8CO)O[C@@H]7CO)O[C@@H]6CO)O[C@@H]5CO)O[C@@H]4CO)O[C@@H]3CO`, the AC50 was “inactive”. For `O=c1[nH]c2[nH]c(=S)[nH]c(=S)c2[nH]1`, the activity, negative = inhibition was -17.9% [at 11.4 µM]. `CC(C)C(NS(=O)(=O)c1cccc2nsnc12)C(=O)N1CCc2ccccc2C1` (stereo not given) was tested, and the AC50 was 7.08 µM (active). In the case of `CCC(CC)C(=O)NCCN1CCN(C(=O)C(CC)CC)CC1`, the activity, negative = inhibition is reported as 2.98% [at 2.29 µM]. In the case of `CN1C(=O)/C(=C\c2ccccc2)Sc2ccc(C(=O)N3CCN(c4ccccn4)CC3)cc21`, the AC50 is reported as 14.1 µM (active). With `CC(=O)N[C@@H](C(=O)O)C(C)(C)SN=O` the AC50 was “inactive”. With `CCN(CC)CCNC(=O)c1cc(S(C)(=O)=O)ccc1OC` the AC50 was “inactive”. `NNC(=O)c1ccc[n+](CCc2ccccc2)c1` showed an activity, negative = inhibition of -7.56% [at 11.4 µM]. With `Cc1o[nH]c(=O)c1CC[C@H](N)C(=O)O` the AC50 was “inactive”. With `Cn1c(O)c(C(C#N)=C2N=c3ccccc3=N2)c2ccccc21` the AC50 was 3.55 µM (active). With `COc1ccccc1C/C(N)=N/OC(=O)c1ccc(C)c([N+](=O)[O-])c1` the AC50 was 10 µM (active). `CC(=O)Nc1ccc(S(=O)(=O)c2ccc(N)cc2)cc1` gave an activity, negative = inhibition of -19.3% [at 11.4 µM]. `Cc1noc(C)c1-c1nccc(NCc2cccs2)n1` was tested, and the AC50 was 15.8 µM (active). With `COC(=O)c1c(-c2cc(OC)c(OC)c(OC)c2)c2ccnc(OCc3ncccn3)c2c(=O)n1Cc1ccnc(C)c1` the AC50 was 15.8 µM (active). For `CCn1c(SCc2ccc(C#N)cc2)nnc1-c1ccc(S(=O)(=O)N2CCCCC2)cc1`, the AC50 was “inactive”. With `N#C/C(=C\c1ccc(O)c(O)c1)C(=O)Nc1ccccc1` the AC50 was 15.8 µM (active). `C[C@@]1(C(NC(=O)c2ccc(-c3ccccc3)cc2)c2ccc(Cl)cc2)C[C@H]1C1CCCCC1` (stereo not given in full) was tested, and the AC50 was “inactive”. For `NC[C@H]1O[C@H](n2cnc3c(N)ncnc32)C[C@@H]1O`, the activity, negative = inhibition was -10.5% [at 11.4 µM]. In the case of `c1ccc(-c2ccc(N3CC[C@@]4(CCCNC4)C3)cc2)cc1`, the AC50 is reported as “inactive”. With `COc1cccc(-c2cc(N(C)Cc3ccco3)ncn2)c1` the AC50 was 25.1 µM (active). With `CCC/C=C(\CCC)C(NC(=O)Oc1ccc(F)cc1)c1ccc(C(=O)OC)cc1` (stereo not given) the AC50 was “inactive”. With `CCN(CC)CCOc1ccc(/C(=C(\Cl)c2ccccc2)c2ccccc2)cc1` the AC50 was “inactive”. For `O=C1[C@H]2[C@H]3[C@H](O)[C@H](O)C/C(=N/OCc4ccccc4)[C@H]3CC[C@@H]2C(=O)N1Cc1ccc2c(c1)OCO2`, the AC50 was 1 µM (active). `Cc1cccc(NC(=O)CSc2nc(COc3ccccc3)nc3ccccc23)c1C` was tested, and the AC50 was 3.98 µM (active). `Cc1[nH]n(-c2ccccc2)c(=O)c1CCOC(=O)c1cccc(C(F)(F)F)c1` was tested, and the AC50 was 3.16 µM (active). With `O=C(O)C1=CC(=C(c2ccc(O)c(C(=O)O)c2)c2ccc(O)c(C(=O)O)c2)C=CC1=O` the AC50 was “inactive”. In the case of `CS(=O)(=O)N1CCC2(CCN(c3ccncc3)CC2)CC1`, the AC50 is reported as “inactive”. In the case of `CC1=CC(C)(C)Nc2ccc(CSc3ccccc3)cc21`, the AC50 is reported as 3.98 µM (active). In the case of `COc1ccccc1N1CCN(c2nc(-c3ccccc3)cc(C(F)(F)F)n2)CC1`, the AC50 is reported as “inactive”. `Cn1c(SCc2nnc(-c3ccc(F)cc3)o2)nnc1C1COc2ccccc2O1` (stereo not given) was tested, and the AC50 was 14.1 µM (active). `CN1CCN(CC(=O)N2c3ccccc3C(=O)Nc3cccnc32)CC1` was tested, and the AC50 was “inactive”. With `Cn1c(=O)c2c3c(sc2n2cnnc12)CCC3` the activity, negative = inhibition was 10.9% [at 2.29 µM]. `CCc1ccc(C(C(=O)NCc2ccc(OC)cc2)N(CCOC)C(=O)Cc2cccs2)cc1` (stereo not given) was tested, and the AC50 was 1 µM (active). In the case of `C/C(=N/OC(=O)c1cccc(Cl)c1)c1nccs1`, the AC50 is reported as “inactive”. With `Nc1nc(-c2cc(-c3cccc4ccccc34)nc(N)n2)cc(-c2cccc3ccccc23)n1` the activity, negative = inhibition was 6.26% [at 11.4 µM]. In the case of `COc1ccc(C2=NOC(C(=O)NCCN3CCOCC3)C2)cc1` (stereo not given), the AC50 is reported as “inactive”. `COc1ccc2sc3ccccc3c(=O)c2c1OC` was tested, and the AC50 was 17.8 µM (active). For `CC1CC(OCC(O)CN2CCN(Cc3ccccc3)CC2)CC(C)(C)C1` (stereo not given), the AC50 was 8.91 µM (active). Molecule `Nc1ncnc2c1ncn2CCCCC(=O)O` has an activity, negative = inhibition of -8.48% [at 11.4 µM]. In the case of `Cc1ccc(C(=O)C(OC(=O)COc2ccccc2C)c2ccccc2)cc1` (stereo not given), the AC50 is reported as 10 µM (active). Work on `Cn1c(=O)n(C)c2cc(/C=N/n3cnnc3)ccc21` yielded an activity, negative = inhibition of 2.58% [at 2.29 µM]. `O=C(c1cccc(F)c1)N1CCC2(CCCN(c3ncccn3)C2)CC1` was tested, and the AC50 was “inactive”. `CCc1ccccc1NC(=O)C1C(c2ccccc2)C1(Cl)Cl` (stereo not given) was tested, and the AC50 was 15.8 µM (active). With `Cc1ncc([N+](=O)[O-])n1CC(=O)NCc1ccccc1` the AC50 was “inactive”. In the case of `CN1CCC2(CC1)C1CN(C)CC=C1C(C#N)=C(N)C2(C#N)C#N` (stereo not given), the AC50 is reported as “inactive”. In the case of `CNC(=S)N1CCN(c2ccccc2OC)CC1`, the AC50 is reported as 10 µM (active). With `Cc1ccc(Oc2nn[nH]n2)cc1` the AC50 was “inactive”. `CC(C)CCNC1=NCCCCC1` was tested, and the AC50 was “inactive”. `O=C(N/N=C1/C[C@@H](O)[C@@H](O)[C@@H]2[C@@H]3C(=O)N(Cc4ccccc4)C(=O)[C@H]3CC[C@@H]12)OCc1ccccc1` was tested, and the activity, negative = inhibition was -17.8% [at 11.4 µM]. In the case of `CN1CCN(c2ncncc2-c2ccccc2Cl)CC1`, the AC50 is reported as 1.58 µM (active). With `COc1ccc(C=NC(CO)C(O)c2ccc([N+](=O)[O-])cc2)cc1` (stereo not given) the AC50 was 10 µM (active). `O=C(c1cc(-c2ccco2)on1)N1CCOCC1` was tested, and the AC50 was “inactive”. In the case of `Cc1cc(C(=O)O)c(=O)[nH]c1C`, the AC50 is reported as “inactive”. `c1ccc2c3c([nH]c2c1)[C@@H]1[C@H]2CC[C@H]([C@H]4CCCN[C@H]42)N1CC3` was tested, and the activity, negative = inhibition was -11.2% [at 25.6 µM]. For `O=C(NCCO[N+](=O)[O-])c1cccnc1`, the AC50 was “inactive”. `NCCSc1nc2ccccc2s1` was tested, and the AC50 was 3.16 µM (active). `Cc1cc(C)cc(N(C(=O)c2ccccn2)C(C(=O)NC2CCCCC2)c2cccs2)c1` (stereo not given) was tested, and the AC50 was 5.01 µM (active). Work on `N#C/C(=C(\O)C(=O)O)c1ccc(-c2cccc3ccccc23)cc1` yielded an activity, negative = inhibition of -22% [at 11.4 µM]. `CN(C)c1ncc2nc(-c3ccc(Cl)cc3)c(=O)n(Cc3cccs3)c2n1` was tested, and the AC50 was “inactive”. Work on `COc1ccccc1OCc1ccc(C(=O)N(C)C)o1` yielded an activity, negative = inhibition of 4.32% [at 2.29 µM]. With `Nc1nc2c(nc(Br)n2[C@@H]2O[C@H]3COP(=O)(O)O[C@@H]3[C@H]2O)c(=O)[nH]1` the AC50 was “inactive”. In the case of `COC(=O)c1cccc(C(=O)Nc2ccc(C)cc2)n1`, the AC50 is reported as 12.6 µM (active). `CCN1C(=O)[C@H]2[C@H]3[C@H](O)[C@H](O)C/C(=N/OC[C@@H](O)COCc4ccco4)[C@H]3CC[C@@H]2C1=O` showed an activity, negative = inhibition of -17.6% [at 11.4 µM]. In the case of `CCOc1[nH]n(-c2ccc(Cl)cc2)c(=O)c1C=Nc1ccc(Cl)cc1`, the AC50 is reported as “inactive”. With `COc1ccc(-n2c(=O)c(C)nc3cnc(Oc4ccccc4)nc32)cc1` the AC50 was 15.8 µM (active). With `COCCNC(=O)c1sc2nc(-c3ccccc3)cn2c1C` the AC50 was “inactive”. In the case of `Cc1ccc(S(=O)(=O)N[C@H]2COC(=O)C/C=C\[C@@H](C)[C@H](NS(=O)(=O)c3ccc(C)cc3)COC(=O)C/C=C\[C@H]2C)cc1`, the AC50 is reported as 3.16 µM (active). For `COCCNC(=O)c1ccc2c(c1)nc(C)n2-c1cc(OC)c(OC)c(OC)c1`, the AC50 was “inactive”. In the case of `O=C(NCC1CCC(C(=O)O)CC1)OCc1ccccc1` (stereo not given), the AC50 is reported as “inactive”. For `c1ccc2c(c1)ncn2-c1ccc(-c2ccnc(-c3ccncc3)n2)cc1`, the AC50 was 0.501 µM (active). With `CCOc1ccc(-c2cc(CCCC(=O)NCCc3ccc(OC)c(OC)c3OC)no2)cc1` the AC50 was 7.08 µM (active). In the case of `CC1CCC(=NNC(=O)Cc2ccccc2)CC1` (stereo not given), the activity, negative = inhibition is reported as -1.06% [at 2.29 µM]. With `COc1cccc(OCc2nnc(SCC(=O)NCc3ccco3)n2C)c1` the activity, negative = inhibition was 12.8% [at 2.29 µM]. In the case of `CN(C)c1ccc(-c2nc(-n3ccnc3)c3ccccc3n2)cc1`, the AC50 is reported as 0.631 µM (active). With `Nc1nc(Cl)nc2c1ncn2[C@@H]1O[C@@H](CO)[C@@H](O)[C@H]1O` the AC50 was “inactive”. For `COc1ccc(-c2cnnc(CCCn3ccnc3-c3ccccc3)n2)cc1`, the AC50 was 6.31 µM (active). With `COc1ccc2c(Cl)c(-c3nnco3)sc2c1` the AC50 was 7.08 µM (active). `CCCCNC(=O)C(=O)c1ccccc1NC(C)=O` was tested, and the AC50 was “inactive”. With `CCCCC(=O)Nc1cc(OCC)c(NC(=O)c2ccccc2[N+](=O)[O-])cc1OCC` the AC50 was 7.08 µM (active). `O=c1[nH][nH]cc1C=Nc1ccccc1O` showed an activity, negative = inhibition of -5.56% [at 11.4 µM]. In the case of `CO[C@@H](NC(N)=O)C(=O)O`, the activity, negative = inhibition is reported as -10.7% [at 11.4 µM]. `COc1ccc(-c2nnn(CC(=O)N(CC(=O)NCCC(C)C)Cc3cccs3)n2)cc1OC` was tested, and the AC50 was 12.6 µM (active). `O=c1c(-c2ccccc2)c(O)c2cccc3c2n1CCC3` was tested, and the AC50 was “inactive”. `O=P(O)(COc1ccccc1)COc1ccccc1` was tested, and the AC50 was “inactive”. `COc1ccc(C[N+](C)(C)N)cc1OC` showed an activity, negative = inhibition of -9.55% [at 11.4 µM]. In the case of `N#Cc1cc2nc(O)c(O)nc2cc1[N+](=O)[O-]`, the AC50 is reported as “inactive”.
